Bioassay records (PubChem)
CASP6 VEID inh: blocks human caspase-6 cleavage activity; P55212; purified caspase-6, Z-VEID-R110 cleavage fluorescence; inhibition, % at 12.5 µM; 350,000 compounds, 0.53% hits; AID 686996;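 active = mean inhibition across replicates at least about 35%, with every replicate also reaching that limit, limit read from the data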
Target sequence (P55212 24-179 limits assumed): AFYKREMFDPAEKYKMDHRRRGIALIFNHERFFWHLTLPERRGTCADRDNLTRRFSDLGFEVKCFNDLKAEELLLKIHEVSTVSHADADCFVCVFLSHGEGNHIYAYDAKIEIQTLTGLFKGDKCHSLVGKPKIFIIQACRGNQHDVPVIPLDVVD
Target sequence (P55212 194-293 limits assumed): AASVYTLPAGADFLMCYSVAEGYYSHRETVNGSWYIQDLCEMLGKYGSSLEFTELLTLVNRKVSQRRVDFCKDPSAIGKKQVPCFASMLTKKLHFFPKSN
ALR H2O2 inh: blocks human ALR sulfhydryl oxidase activity; purified ALR, DTT oxidation, H2O2 HRP-luminol luminescence; 290,000 compounds, 3.8% hits; inhibition, % (concentration not given with the values); P55789;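 active = mean replicate inhibition above about 79%, with every replicate also reaching it, limit read from the data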
Target sequence (P55789 whole entry, looked up): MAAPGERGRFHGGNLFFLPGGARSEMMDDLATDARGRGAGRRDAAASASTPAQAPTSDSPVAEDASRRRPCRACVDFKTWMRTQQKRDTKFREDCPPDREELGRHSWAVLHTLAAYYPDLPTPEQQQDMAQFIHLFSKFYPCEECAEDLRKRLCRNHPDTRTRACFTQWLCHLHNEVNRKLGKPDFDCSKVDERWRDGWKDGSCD
CDK5 p35 inh: CDK5/p35 (human) kinase inhibition; 330,000 compounds, 0.01% hits; Q00535+Q15078; inhibition, % at 10 µM; Recombinant CDK5/p35, ADP-Glo luminescence, 60 min; AID 488839;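 active = highest replicate inhibition of at least 50% and at least 75% of replicates reaching 50%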
NSD2 inh: blocks human histone methyltransferase NSD2 | NSD2 peptide methylation, AlphaScreen, 120 min | inhibition, % at 12.5 µM | 310,000 compounds, 0.54% hits | AID 743445; in the data active = inhibition above about 50%
Mot1-301 SUMO: inhibitors of SUMOylation pathway: yeast Mot1-301 growth rescue. 320,000 compounds, 1% hits. growth rescue, % at 18.8 µM. S. cerevisiae Mot1-301 growth rescue, ATP luminescence, 38.5C; percent above DMSO median, 100 means doubled;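 active = every valid replicate shows activation above 250% relative to neutral control wells; inactive = the rest, any valid replicate at or below 250%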
Glyco luc inh: N-linked glycosylation inhibition; reporter increase, % at 12.5 µM; 360,000 compounds, 0.23% hits; D54 ERlucT glycosylation luciferase reporter, 24 h; percent of 100 nM tunicamycin response;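 active = mean luciferase reporter signal, scaled so untreated is 0 and the glycosylation-blocking control 100, at or above a set limit in every replicate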;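 also: luciferase carries N-glycosylation sites so blocking glycosylation raises the light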
A number is an active result. Shown are actives, neighbours in structure and some others; about 3.9% of the full set was active somewhere.

For Oc1ccc(-c2csc(-c3ccccc3)n2)cc1O the results were CASP6 VEID inh inactive, ALR H2O2 inh 99, CDK5 p35 inh inactive, NSD2 inh inactive, Mot1-301 SUMO inactive and Glyco luc inh inactive.
Screening COc1cccc(OC)c1C(=O)Oc1ccc2c(C)cc(=O)oc2c1 returned NSD2 inh inactive.
For N#Cc1c(-c2ccccc2)nc(-c2ccccc2)[nH]c1=O the results were ALR H2O2 inh inactive, CDK5 p35 inh inactive, NSD2 inh inactive, Mot1-301 SUMO inactive and Glyco luc inh inactive.
For C[C@@H]1CCCCO[C@H](CN(C)C(=O)CCCN(C)C)[C@H](C)CN([C@@H](C)CO)C(=O)c2cc(NC(=O)C3CCCCC3)ccc2O1 the results were CASP6 VEID inh inactive.
For COCCN(CCOC)S(=O)(=O)c1ccc(C(=O)Nc2nc(C)c(C(C)=O)s2)cc1 the results were CASP6 VEID inh inactive, ALR H2O2 inh 100, CDK5 p35 inh inactive, Mot1-301 SUMO inactive and Glyco luc inh inactive.
Screening Cn1c(SCn2nnc3ccccc3c2=O)nc2ccccc2c1=O returned ALR H2O2 inh inactive, NSD2 inh inactive and Mot1-301 SUMO inactive.
`O=C(C[C@H]1C[C@@H]2c3cc(NC(=O)c4cccnc4)ccc3O[C@@H]2[C@@H](CO)O1)NCc1ccc(Oc2ccccc2)cc1` gave CASP6 VEID inh inactive.
COc1cc(/C=C2\SC(c3ccc(C)cc3)=NC2=O)cc(OC)c1O was read as CASP6 VEID inh inactive, ALR H2O2 inh inactive, CDK5 p35 inh inactive, NSD2 inh inactive, Mot1-301 SUMO inactive and Glyco luc inh inactive.
Screening COc1ccc(S(=O)(=O)Nc2ccc3c(c2)C(=O)N([C@H](C)CO)C[C@H](C)[C@H](CN(C)Cc2ccncc2)O3)cc1 returned CASP6 VEID inh inactive.
`Cc1cccc(CN(C)C[C@@H]2Oc3ncc(-c4cc5ccccc5o4)cc3C(=O)N([C@H](C)CO)C[C@@H]2C)c1` gave CASP6 VEID inh inactive.
`O=C(CSc1cccc[n+]1[O-])Nc1cccc(Oc2ccccc2)c1` gave CASP6 VEID inh inactive, ALR H2O2 inh 94, CDK5 p35 inh inactive, NSD2 inh inactive, Mot1-301 SUMO inactive and Glyco luc inh inactive.
Cc1cccc(/C=N/Nc2ccc3ccccc3n2)c1 was read as CASP6 VEID inh inactive, CDK5 p35 inh inactive, NSD2 inh inactive, Mot1-301 SUMO inactive and Glyco luc inh inactive.
Screening CN(C)c1ccc(/C=N/NC(=O)c2sccc2-n2cccc2)cc1 returned CASP6 VEID inh inactive, ALR H2O2 inh 99, CDK5 p35 inh inactive, NSD2 inh inactive, Mot1-301 SUMO inactive and Glyco luc inh inactive.
O=C(O)c1cccc(N2C(=O)C3CC=CCC3C2=O)c1 (configuration not stated) was read as ALR H2O2 inh inactive, CDK5 p35 inh inactive, NSD2 inh inactive, Mot1-301 SUMO inactive and Glyco luc inh inactive.
CC(C)COc1ccc(-c2nn(-c3ccccc3)cc2/C=C2/SC(=S)N(CC(=O)O)C2=O)cc1 was read as CASP6 VEID inh inactive, ALR H2O2 inh 97.4, CDK5 p35 inh inactive, NSD2 inh inactive, Mot1-301 SUMO inactive and Glyco luc inh inactive.
`O=c1[nH]c(=O)n([C@H]2C[C@H](O)[C@@H](CO)O2)cc1Br` gave CASP6 VEID inh inactive, ALR H2O2 inh inactive, CDK5 p35 inh inactive, Mot1-301 SUMO inactive and Glyco luc inh 48.
Screening CCS(=O)(=O)N1CCN(c2ccccc2)CC1 returned CASP6 VEID inh inactive, ALR H2O2 inh inactive, CDK5 p35 inh inactive, Mot1-301 SUMO inactive and Glyco luc inh inactive.
For CCCC(=O)Nc1ccc(Nc2ccccc2)cc1 the results were CASP6 VEID inh inactive, ALR H2O2 inh 99.2, CDK5 p35 inh inactive, NSD2 inh inactive, Mot1-301 SUMO inactive and Glyco luc inh inactive.
For CCN(CC)c1ccc(/C=N/NC(=O)c2ccc3nc[nH]c3c2)cc1 the results were CASP6 VEID inh inactive, ALR H2O2 inh 98.9, CDK5 p35 inh inactive, NSD2 inh inactive, Mot1-301 SUMO inactive and Glyco luc inh inactive.
For Cc1ccccc1Nc1c(-c2ccc(N3CCOCC3)cc2)nc2cnccn12 the results were CASP6 VEID inh inactive, CDK5 p35 inh inactive, NSD2 inh inactive and Glyco luc inh inactive.
`CNC[C@@H]1Oc2ccc(NC(=O)C3CCCCC3)cc2C(=O)N([C@H](C)CO)C[C@@H]1C` gave CASP6 VEID inh inactive.
Screening CCOC(=O)/C=C1\Nc2ccccc2OC1=O returned CASP6 VEID inh inactive, ALR H2O2 inh 93, CDK5 p35 inh inactive, NSD2 inh inactive, Mot1-301 SUMO inactive and Glyco luc inh inactive.
For COc1ccc(NC(=O)CSc2ccc3c(c2)OCCO3)cc1 the results were CASP6 VEID inh inactive, ALR H2O2 inh 98, CDK5 p35 inh inactive, NSD2 inh inactive, Mot1-301 SUMO inactive and Glyco luc inh inactive.
COc1cc(/C=N/O)cc(Cl)c1OC was read as CASP6 VEID inh inactive, ALR H2O2 inh inactive, CDK5 p35 inh inactive, NSD2 inh inactive, Mot1-301 SUMO 327.8 and Glyco luc inh inactive.
Screening CN1N=C(C(C)(C)C)CSC1=Nc1ccccc1 returned CASP6 VEID inh 36.8, CDK5 p35 inh inactive, NSD2 inh inactive, Mot1-301 SUMO inactive and Glyco luc inh inactive.
O=C(NC(=S)Nc1ccc(F)c([N+](=O)[O-])c1)c1ccccc1F was read as CASP6 VEID inh inactive, ALR H2O2 inh inactive, CDK5 p35 inh inactive, NSD2 inh inactive, Mot1-301 SUMO inactive and Glyco luc inh inactive.
`N#Cc1ccc(C(=O)OCC(=O)N2CCN(C(=O)c3ccco3)CC2)cc1` gave CASP6 VEID inh inactive, ALR H2O2 inh inactive, CDK5 p35 inh inactive, NSD2 inh inactive, Mot1-301 SUMO inactive and Glyco luc inh inactive.
Screening O=C(CS(=O)(=O)c1ccccc1)Nc1nnc(Cc2ccccc2)s1 returned CASP6 VEID inh inactive, ALR H2O2 inh 87, CDK5 p35 inh inactive, NSD2 inh inactive, Mot1-301 SUMO inactive and Glyco luc inh inactive.
For O=C(COc1ccc2c(c1)oc(=O)c1ccccc12)NCC1CCC(C(=O)O)CC1 (configuration not stated) the results were CASP6 VEID inh inactive, ALR H2O2 inh inactive, CDK5 p35 inh inactive, Mot1-301 SUMO 620 and Glyco luc inh inactive.
Screening CN(C)S(=O)(=O)c1ccc(N2CCCC2)c(C(=O)Nc2ccc(C(N)=O)cc2)c1 returned CASP6 VEID inh inactive, ALR H2O2 inh inactive, CDK5 p35 inh inactive, NSD2 inh inactive, Mot1-301 SUMO 261 and Glyco luc inh inactive.
Screening S=C(NCCc1ccccn1)Nc1ccccc1Cl returned CASP6 VEID inh inactive, ALR H2O2 inh 94, CDK5 p35 inh inactive, NSD2 inh inactive, Mot1-301 SUMO inactive and Glyco luc inh inactive.
